Laboratory results published in ChEMBL document CHEMBL3988442, “University of Dundee, Small-Polar-MMV Screening Library” (2021).
Hit rate of the full screen: of about 38,000 compounds, about 1,200 (3.2%) showed an effect of 50% or more. The median lay at about -58%. The entries come from a sample that favours strong results as a whole.

What follows are compounds tested on Plasmodium falciparum (assay: Calibr Malaria Delayed Death Assay SOP). Settings: concentration 4.99e-06 (unit not given; other assays of the set use mol/L).
Type: functional, organism-based
Parameters: scale not given: in the data most compounds retested in dose-response had high values

| Structure (SMILES) | Percent Effect [%] |
| --- | --- |
| Cc1cccc(CS(=O)(=O)NCc2nn(C)c3c2COCC3)c1 | -48 |
| Cc1ccsc1C(Cc1ccccc1)NC(=O)CNC(=O)C1CC1 (centres undefined) | 68.17 |
| Cc1cccc(NC(=O)CN(C)C(=O)c2scnc2C)n1 | -36.36 |
| CC(C(=O)NC1CC1)S(=O)(=O)Cc1csc(-c2cccs2)n1 (centres undefined) | -95.03 |
| CS(=O)(=O)NCC1CCCCN1Cc1cccc(C#N)c1 (centres undefined) | -99.98 |
| COc1cccc([C@@H]2CCN(Cc3cn(C)c4ccccc34)C[C@H]2O)c1 | 77.7 |
| CCC1=N[C@@]2(CC[C@@H]3CN(Cc4ccccc4F)C[C@@H]32)C(=O)N1CC.O=C(O)C(F)(F)F | 37.33 |
| Cc1cnc(N2CCC(OCCN3CCCCC3)C2)nc1C (centres undefined) | 23.23 |
| Cc1noc2ncc(S(=O)(=O)N3CCCC(C)(C)CC3)cc12 | -55 |
| CC(C)n1nnnc1-c1ccc(NC(=O)N(C)CCN(C)C)cc1F | -66.24 |
| Cc1ccc(N2C[C@H]3CCC[C@@H](CN(C)C)[C@H]3C2)nn1.O=C(O)C(F)(F)F | -59.72 |
| CC(C)c1cc(C(=O)N2C[C@H]3CC[C@@H]2CN(Cc2ccccn2)C3)no1 | -200.1 |
| Cc1csc(N2CCN(C(=O)CCn3cccn3)CC2)n1 | -135.1 |
| CC(C)CN1C(=O)C2(CCN(Cc3ccoc3)C2)c2ccccc21.O=C(O)C(F)(F)F (centres undefined) | -29.95 |
| OC1(CN2CCCC2)CCCN(Cc2cnc(-c3ccccc3)nc2)C1 (centres undefined) | 13.01 |
| CC(C)Cc1ncc2c(n1)CN(c1cc(NC3CC3)nc(N)n1)C2 | -26.11 |
| CN(Cc1cc(Cl)cc2cccnc12)CC1CCN(CCO)CC1 | 88.36 |
| CCn1c(CN(C)Cc2cnc(C)s2)nc2cc(F)ccc21 | -16.92 |
| Cc1cc(CNC(=O)c2ccno2)c(C)o1 | -93.35 |
| Cc1ccc(-n2ncc(C(=O)N(C)C3CCN(C)CC3)c2N)cc1C | -13.94 |
| O=C(NC1CC1)N1CCc2ncc(CN3CCOCC3)n2CC1.O=C(O)C(F)(F)F | -16.42 |
| CN(C)C(=O)CO[C@H]1CN(Cc2ccc3c(c2)OCO3)[C@@H]2COC[C@H]12.O=C(O)C(F)(F)F | -65.25 |
| Cc1c(C(C)NC2CSCCSC2)cnn1-c1ccc(F)cc1F (centres undefined) | -8.599 |
| O=C(N1CCCC1)N1CCC2(CCCN(CCOc3ccccc3)C2)C1.O=C(O)C(F)(F)F (centres undefined) | -4.272 |
| CS(=O)(=O)N1CCOCC2(CCN(C(=O)c3ccncc3)CC2)C1.O=C(O)C(F)(F)F | -27.09 |
| Cc1nc(C2CCCN2C(=O)CCOCc2ccccc2)no1 (centres undefined) | -117.2 |
| C=C(C)CN1CCN(CCC(=O)Nc2ccccc2C(N)=O)CC1 | 11.76 |
| CNC(=O)C1CCN(Cc2nc(-c3ccc(SC)cc3)oc2C)C1 (centres undefined) | -104 |
| Clc1ccc(C2(NCc3noc(C4CC4)n3)CCCC2)cc1 | 66.68 |
